This is an account of results in PubChem BioAssay.

Activity calls are given as the source filed them.

For test [1], the system named is Human papillomavirus type 1a protein E7 (residues 44-93). In words: small molecules binding HPV E7 44-93 – biochemical, small-molecule microarray, residues 44-93, 635 nm fluorescence, primary screen (AID 1108).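 Also: E7 fragment applied at 1 µg/mL in TBST for 1 h at 4 C; score combines spot fluorescence with its signal to noise ratio.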 The note with it: fluorescence 635 nm, higher = more signal.
A short description of test [2]: hepatitis C replication reporter changes, two-sided – Huh7 cells, luciferase reporter, HCV replication inhibitor project, primary screen (AID 1109).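 Also: huh7 hepatoma cells harbouring a luciferase neomycin HCV replicon reporter; luciferase luminescence as measure of HCV replicon replication; test concentration not given here.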 Conditions: Huh7 HCV replicon luciferase reporter, 48 h; higher = more signal. For orientation: Reporter assays use an easily measured gene product as a stand-in for the process of interest.
Test [3] has as its target Left-right determination factor 2 (Homo sapiens) (UniProt O00292). Nature of the test: small molecules binding LEFTY2 protein – biochemical, small-molecule microarray, 635 nm fluorescence scan, primary screen (AID 1110). The note with it: higher = more signal.
The target of test [4] is Calmodulin-1 (Homo sapiens) (UniProt P0DP23). Nature of the test: small molecules binding calmodulin-1 with EGTA – biochemical, small-molecule microarray, Cy5-labelled CALM1, profiling panel (AID 1111).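 Also: labelled calmodulin applied in Tris saline Tween buffer holding calcium plus EGTA and DTT.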 Conditions: Cy5-CALM1 binding fluorescence, higher = more signal.
Test [5] has the same target. Nature of the test: small molecules binding Ca-loaded calmodulin-1 – biochemical, small-molecule microarray, Cy5-labelled CALM1, plus calcium, artefact control for SMM control-protein annotation, profiling panel (AID 1112).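 Also: score merges spot fluorescence with signal to noise from triplicate slides.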 The note with it: Cy5-CALM1 binding fluorescence, higher = more signal.
Test [6] can be described thus: probe aWnt5a binding to arrayed compounds – biochemical, biotinylated probe, 635/667 nm fluorescence, primary screen (AID 1113).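 Also: score merges 667 nm fluorescence intensity with signal-to-noise per printed feature.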 The note with it: small-molecule microarray, higher = more signal.
Test [7] is described as follows: probe aShh binding to arrayed compounds – biochemical, biotinylated probe, 635/667 nm fluorescence, primary screen (AID 1114).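 Also: probe is biotin-labelled aShh protein from a stem cell growth factor screen; measures binding of labelled protein to compounds printed on the slide; score merges feature fluorescence at 667 nm with signal-to-noise.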 Conditions: small-molecule microarray, higher = more signal.
A short description of test [8]: probe aNog binding to arrayed compounds – biochemical, biotinylated probe, 635/667 nm fluorescence, primary screen (AID 1115).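 Also: probe is biotinylated aNog protein used at 0.15 µg/mL for 1 h at 4 C; z-score combines 667 nm fluorescence of each spot with its signal to noise.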 The note with it: small-molecule microarray, higher = more signal.
Test [9] addresses Torsin-1A-interacting protein 1 (Homo sapiens) (UniProt Q5JTV8). Nature of the test: compound microarray binding of lysate hLAP1 – cell lysate, small-molecule microarray, COS7 lysate, 635/667 nm fluorescence, primary screen (AID 1116). Conditions: 635 nm fluorescence, higher = more signal.
For test [10], the target named is Alpha-bungarotoxin (Bungarus multicinctus) (UniProt P60615). Nature of the test: compounds binding labelled alpha-BTX control protein – biochemical, small-molecule microarray, Alexa647 label, 635/667 nm fluorescence, artefact control for SMM control protein annotation, profiling panel (AID 1117). The note with it: alpha-BTX-A647 binding fluorescence, higher = more signal.

In test [11] the target is Albumin (Bos taurus) (UniProt P02769). In words: compounds binding labelled BSA control protein – biochemical, small-molecule microarray, Alexa647 label, 635/667 nm fluorescence, artefact control for SMM control protein annotation, profiling panel (AID 1118).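 Also: score merges 667 nm emission intensity and signal-to-noise per printed compound spot.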 Conditions: BSA-A647 binding, fluorescence 635 nm, higher = more signal.
The nature of test [12]: probe aXIP binding to arrayed compounds – biochemical, NeuroSMM set, 635/667 nm fluorescence, primary screen (AID 1119).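 Also: probe is the protein aXip251-270 applied at 1 µg/mL to compound-printed slides; binding of probe to printed compounds measured as 667 nm fluorescence plus signal to noise.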 The note with it: small-molecule microarray, higher = more signal, called active from +8 up or from −8 down.
A short description of test [13]: probe aNOTCH3 binding on compound microarray – biochemical, small-molecule microarray, 635/667 nm fluorescence, primary screen (AID 1120).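 Also: probe is a biotin-tagged antibody raised against NOTCH3 rather than NOTCH3 protein; score merges spot fluorescence near 667 nm with spot signal to noise.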 Conditions: higher = more signal.
The nature of test [14]: probe aNOTCH2 binding on compound microarray – biochemical, small-molecule microarray, 635/667 nm fluorescence, primary screen (AID 1121).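 Also: score merges feature fluorescence read at 667 nm with its signal to noise.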 Conditions: higher = more signal.
For test [15], the target named is Carbonic anhydrase 2 (Homo sapiens) (UniProt P00918). Nature of the test: compounds binding carbonic anhydrase 2 – biochemical, small-molecule microarray, Alexa647-labelled CAII, profiling panel (AID 1122). The note with it: CAII-A647 binding fluorescence, higher = more signal.
Test [16] is described as follows: COS7 lysate on small-molecule microarray, probe aHis, 635 nm (AID 1123).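 Also: z-score combines 667nm fluorescence intensity with signal-to-noise per printed compound spot.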 Conditions: COS7 cell lysate, fluorescence, higher = more signal.
The nature of test [17]: probe aLAP1 signal on lysate-treated microarray – cell lysate, small-molecule microarray, COS7 lysate, primary screen (AID 1124).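 Also: lysate comes from COS7 cells expressing LAP1 and is applied at 0.3 µg/mL; score merges spot fluorescence near 667 nm with signal-to-noise over triplicate slides.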 Conditions: probe aLAP1, fluorescence, higher = more signal.
Test [18] has as its system Sam68 (KHDRBS1). In words: compounds binding KHDRBS1 protein – biochemical, small-molecule microarray, 635 nm fluorescence, primary screen (AID 1125).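 Also: score merges 667 nm channel intensity with signal to noise over triplicate slides.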 Conditions: higher = more signal.
The test system of test [19] is Chordin-like protein 2 (CHRDL2). In words: compounds binding chordin-like 2 – biochemical, small-molecule microarray, 635 nm fluorescence, primary screen (AID 1126).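 Also: printed compound slides probed with Chrdl2 protein at 4 µg/mL for 1 h at 4 C; score merges 667 nm emission intensity with signal to noise over three replicate slides.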 The note with it: fluorescence 635 nm, higher = more signal.
The target of test [20] is Concanavalin-A (Canavalia ensiformis) (UniProt P02866). In words: compounds binding concanavalin A lectin – biochemical, small-molecule microarray, Alexa647 label, 635 nm, artefact control for SMM control protein annotation, primary screen (AID 1127).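 Also: z combines 667 nm emission intensity with signal-to-noise across three replicate slides.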 Conditions: ConA-A647 binding fluorescence, higher = more signal.
Sequence of Concanavalin-A (Canavalia ensiformis) (P02866 whole entry, looked up): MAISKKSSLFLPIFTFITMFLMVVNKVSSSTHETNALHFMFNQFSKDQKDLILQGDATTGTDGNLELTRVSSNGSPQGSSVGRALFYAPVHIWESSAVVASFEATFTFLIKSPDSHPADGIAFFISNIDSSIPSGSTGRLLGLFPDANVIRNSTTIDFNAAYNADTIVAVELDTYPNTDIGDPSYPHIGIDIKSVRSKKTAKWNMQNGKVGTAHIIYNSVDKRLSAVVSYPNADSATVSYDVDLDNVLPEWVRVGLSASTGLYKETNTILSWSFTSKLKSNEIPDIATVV

Sequence of Left-right determination factor 2 (Homo sapiens) (O00292 whole entry, looked up): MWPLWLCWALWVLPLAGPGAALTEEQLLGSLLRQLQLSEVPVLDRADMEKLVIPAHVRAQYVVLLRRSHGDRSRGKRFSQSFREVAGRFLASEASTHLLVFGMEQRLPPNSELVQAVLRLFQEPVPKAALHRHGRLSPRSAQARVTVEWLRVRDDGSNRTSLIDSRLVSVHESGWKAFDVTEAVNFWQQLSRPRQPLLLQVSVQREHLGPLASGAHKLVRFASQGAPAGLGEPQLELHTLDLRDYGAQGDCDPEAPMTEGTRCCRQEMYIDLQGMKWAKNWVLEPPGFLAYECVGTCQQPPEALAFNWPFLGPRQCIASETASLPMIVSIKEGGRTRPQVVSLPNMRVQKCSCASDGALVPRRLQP
Sequence of Alpha-bungarotoxin (Bungarus multicinctus) (P60615 whole entry, looked up): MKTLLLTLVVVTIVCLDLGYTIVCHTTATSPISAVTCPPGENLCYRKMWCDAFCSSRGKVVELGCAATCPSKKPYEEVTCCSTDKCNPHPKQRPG
Sequence of Albumin (Bos taurus) (P02769 whole entry, looked up): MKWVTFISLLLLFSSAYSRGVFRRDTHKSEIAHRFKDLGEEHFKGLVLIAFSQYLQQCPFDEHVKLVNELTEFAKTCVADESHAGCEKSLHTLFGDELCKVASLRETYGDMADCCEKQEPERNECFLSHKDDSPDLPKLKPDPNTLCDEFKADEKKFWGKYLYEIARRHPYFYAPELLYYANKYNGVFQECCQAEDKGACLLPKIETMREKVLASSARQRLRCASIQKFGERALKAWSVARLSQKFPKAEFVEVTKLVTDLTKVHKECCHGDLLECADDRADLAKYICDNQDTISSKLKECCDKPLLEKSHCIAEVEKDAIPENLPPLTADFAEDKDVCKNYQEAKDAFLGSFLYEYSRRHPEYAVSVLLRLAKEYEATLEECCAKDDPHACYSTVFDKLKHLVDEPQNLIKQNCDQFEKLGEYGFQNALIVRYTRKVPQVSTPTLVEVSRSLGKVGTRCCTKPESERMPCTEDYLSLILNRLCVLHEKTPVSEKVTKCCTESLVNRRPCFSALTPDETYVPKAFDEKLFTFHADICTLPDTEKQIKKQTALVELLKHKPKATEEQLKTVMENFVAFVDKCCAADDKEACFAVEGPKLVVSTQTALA
Sequence of Torsin-1A-interacting protein 1 (Homo sapiens) (Q5JTV8 whole entry, looked up): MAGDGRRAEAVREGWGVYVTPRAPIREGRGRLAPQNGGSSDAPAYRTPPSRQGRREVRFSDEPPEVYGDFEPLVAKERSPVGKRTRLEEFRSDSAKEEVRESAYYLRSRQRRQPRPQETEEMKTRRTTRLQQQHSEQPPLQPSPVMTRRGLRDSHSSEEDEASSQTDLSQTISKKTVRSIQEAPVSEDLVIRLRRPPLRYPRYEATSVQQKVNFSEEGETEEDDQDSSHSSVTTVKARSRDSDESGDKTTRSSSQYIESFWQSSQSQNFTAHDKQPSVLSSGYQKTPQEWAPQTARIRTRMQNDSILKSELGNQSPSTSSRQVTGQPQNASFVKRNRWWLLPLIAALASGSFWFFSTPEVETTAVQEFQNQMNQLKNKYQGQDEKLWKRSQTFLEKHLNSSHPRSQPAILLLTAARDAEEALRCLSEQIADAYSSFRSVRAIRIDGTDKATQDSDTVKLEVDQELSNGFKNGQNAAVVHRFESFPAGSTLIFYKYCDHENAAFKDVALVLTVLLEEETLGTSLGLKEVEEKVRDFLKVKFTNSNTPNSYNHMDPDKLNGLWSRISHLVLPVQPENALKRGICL

In the case of `COCCCNC(=O)[C@@]1(Cc2ccccc2N=[N+]=[N-])N=C(c2ccc(OCCCO)cc2)O[C@H]1c1ccccc1N=[N+]=[N-]`, the composite z-score in test [1] is 0.852; in test [3], 0.431; in [4] it was 1.72; in test [5], 0.686; in test [6] it was 0.168; in test [7], -0.477. Moreover, the composite z-score is 1.43 in test [8]; 0.561 in test [9]; 1.74 in test [10]; 0.964 in test [11]; 0.386 in test [13]; 0.149 in test [14]. For the same compound, the composite z-score is 0.58 in [15]; 2.76 in test [16]; 0.889 in test [17]; 1.29 in test [18]; -0.0927 in [19]; 1.1 in test [20]. Also, the z-score in test [2] was -2.86. Besides, the composite Z-score in [12] was 0.328 (inactive).
Turning to `CC(C)[C@@H](CO)NC(=O)[C@H]1[C@@H](c2ccccc2)N(c2ccccc2)O[C@@H]1C`, the composite z-score in test [1] is 0.0503; in [3], 0.28; in test [4], -0.31; in test [5] it was -0.354; in test [6], -0.148; in test [7], -0.186. Further, the composite z-score in test [8] was -0.181; in [9], 0.382; in [10], 0.0366; in test [11], 0.595; in test [13], -0.0573; in [14], -0.162. For the same compound, the composite z-score in test [15] is 0.459; in test [16] it was 0.46; in test [17], 0.145; in test [18], -0.238; in [19], 0.207; in [20], -0.271. The compound further returned a z-score in test [2] of 0.0505. Besides, the composite Z-score in [12] is 0.365 (inactive).
For the compound `O=C1NC(=O)C2C1C=CC(C(O)C(c1ccccc1)c1ccccc1)N2Nc1ccc(Cl)cc1Cl` (stereo not given), the composite z-score in test [1] is 1.36; in test [3], -0.5; in [4], 1.81; in test [5] it was 0.625; in [6], 0.065; in [7], 0.234. The composite z-score in test [8] was 1.41; in test [9] it was 0.343; in test [10], 0.503; in test [11], 0.766; in [13], 0.263; in test [14] it was 0.0409. Moreover, the composite z-score is 0.584 in test [15]; 1.84 in test [16]; 0.0766 in [17]; 0.993 in test [18]; -0.483 in [19]; 0.788 in test [20]. For the same compound, the z-score in test [2] is -1.75. Moreover, the composite Z-score in test [12] is -0.713 (inactive).
In the case of `COc1ccc([C@H]2OC[C@@H]3CC4(CC=CC4)C(=O)N32)cc1`, the composite z-score in [1] is 0.659; in test [3], 0.935; in [4], -1.18; in [5], -1.99; in test [6], -0.124; in [7] it was -0.0146. Further, the composite z-score in test [8] is -0.196; in [9], -0.251; in test [10] it was 0.144; in test [11] it was -0.505; in test [13], 0.146; in test [14], -0.0662. Moreover, the composite z-score in test [15] was 0.278; in test [16] it was 0.383; in test [17], -0.129; in [18], 0.964; in [19], 1.54; in [20], -0.572. Besides, in test [2], the z-score was 0.0751. For the same compound, in [12], the composite Z-score is 0.544 (inactive).
In the case of `COCCOC(=O)N1C(=O)[C@@]2(c3cc(C#Cc4ccc(OC)cc4)ccc31)[C@H](C(=O)N1CCCCCCC1)[C@H]1C(=O)O[C@H](c3ccccc3)[C@H](c3ccccc3)N1[C@@H]2c1ccc(OCCO)cc1`, the composite z-score in test [1] was determined as 0.114; in test [3], 1.47; in [4] it was 1.88; in test [5], 1.2; in test [6] it was 0.543; in test [7] it was 2.15. Moreover, the composite z-score in test [8] was 2.9; in test [9], 2.98; in [10], 1.14; in test [11], -1.25; in test [13] it was 0.872; in [14], 0.711. Moreover, the composite z-score stood at 0.712 in test [15]; 1.49 in test [16]; 0.913 in test [17]; 1.3 in [18]; 1.48 in test [19]; 0.987 in [20]. In [2], this compound registered a z-score of -1.7. Further, in [12], the composite Z-score was 3.51 (inactive).
As for `CCCCCCC#C[Si](O[C@H](c1ccccc1)c1cn([C@H](CO)Cc2ccccc2)nn1)(C(C)C)C(C)C`, the composite z-score in [1] was 0.205; in [3], -0.154; in test [4], -0.27; in test [5] it was 0.105; in test [6], -0.096; in test [7] it was 0.298. In addition, the composite z-score in test [8] was -0.443; in test [9], 0.8; in [10], -0.218; in test [11], -0.188; in test [13] it was -0.158; in test [14], -0.14. Besides, the composite z-score is 0.855 in test [15]; 1 in test [16]; 0.256 in test [17]; 0.729 in test [18]; -0.346 in test [19]; -0.0362 in [20]. In test [2], the z-score is -0.462. Moreover, the composite Z-score in [12] is -0.377 (inactive).
